# Reference: PubChem BioAssay
# For some assays here: Results with a measured potency or affinity are listed apart. Inconclusive results are not listed. A number with no mark means an inactive call. This is one part of the list. The source made the active and inactive calls. Unless noted, the rule behind the calls is not given here.
# What was measured:
# [1] = RMG-1 ovarian cancer cell viability loss – cherry-pick, dose response (AID 687029;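 active = signal drop whose fitted half-maximal concentration is at most twice the top valid dose, in every test run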;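 note: cells exposed to compound for 96 hours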)
# [2] = IOSE-T80 viability loss, PAX8-independent line – cell-based, cherry-pick, selectivity assay for PAX8 inhibitor project, dose response (AID 687032;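 active = fitted half-maximal concentration for viability loss no higher than twice the top valid dose, in every repeat run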;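 note: cells exposed to compound for 96 h before reading; 0% = neutral control wells and -100% = 2 µM mitoxantrone kill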)
# [3] = CMV-driven luciferase expression suppression in HEK293 – cell-based, luminescence, dry powder, counter-screen for Pax8 inhibitor project, dose response (AID 743020;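 active = signal-lowering compounds whose fitted half-maximal concentration is at or below twice the top tested dose in every run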;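 note: HEK293 cells stably expressing the CMV luciferase reporter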)
# [4] = general cell-killing toxicity readout – plate reader, dry powder samples, cytotoxicity control for PAX8 inhibitor project, dose response (AID 743021)
# [5] = IGROV1 cell killing – plate reader, dry powder samples, PAX8 inhibitor project, dose response (AID 743043);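 note: more negative means fewer viable cells or more cytotoxicity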
# [6] = OVCAR-3 cell viability loss – plate reader, dry powder samples, PAX8 inhibitor project, dose response (AID 743044); details: NIH:OVCAR-3 ovarian cancer cell viability, active compounds read low; at 4.2 µM unless noted
# [7] = toxicity toward immortalized ovarian surface epithelium – cell-based, plate reader, dry powder samples, cytotoxicity control for PAX8 inhibitor project, dose response (AID 743045);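 note: 0% = neutral control median and -100% = positive control median; more negative values mean more cell killing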
# [8] = small-molecule DNA binding by polarization – biochemical, fluorescence polarization, cherry-pick, counter-screen for EWS/Fli inhibitor project, dose response (AID 720586;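 active = fitted curve reaches a 35% signal fall AC35 below twice the sample's top valid tested dose, actives reach about 48 µM in these data; inactive = the rest, including activity in the rising direction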;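 note: 0% = neutral control median and -100% = 10 µM mitoxantrone control median; lower polarization ratio signals compound binding to DNA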)
compound,measurement,setting,value
COC(=O)C1=C(c2ccc(F)cc2OCc2ccccc2)C[C@@H]2CC[C@H]1N2C(=O)NC1Cc2ccccc2C1,outcome,[1],inactive
same,outcome,[2],inactive
same,outcome,[3],inactive
same,outcome,[4],inactive
O=c1[nH]c2ccccc2n1C1CCN(C(c2cc3ccccc3o2)c2nnnn2-c2ccc3c(c2)OCCO3)CC1 (stereo not drawn),outcome,[1],inactive
C[C@H]1CCC/C=C/[C@@H]2C[C@H](O)C[C@H]2[C@H](O)/C=C/C(=O)O1,outcome,[1],inactive
same,outcome,[2],inactive
same,outcome,[3],inactive
same,outcome,[4],inactive
CC1=CC(C)CC(C)OC(=O)CC(c2ccc(O)cc2)NC(=O)C(Cc2c(Br)[nH]c3ccccc23)N(C)C(=O)C(C)NC(=O)C(C)C1 (stereo not drawn),outcome,[1],inactive
same,outcome,[2],inactive
same,outcome,[3],inactive
same,outcome,[4],inactive
CC[C@@]1(O)C(=O)OCc2c1cc1n(c2=O)Cc2cc3c(NC(=O)CN)cccc3nc2-1,outcome,[1],inactive
same,outcome,[2],inactive
same,outcome,[3],inactive
same,outcome,[4],inactive
O=c1[nH]c2ccccc2n1C1CCN(C(c2ccccc2OC(F)(F)F)c2nnnn2-c2ccc3c(c2)OCCO3)CC1 (stereo not drawn),outcome,[1],inactive
NC(=O)c1cn(C2OC(CO)C(O)C2O)c2ncnc(N)c12 (stereo not drawn),outcome,[1],inactive
same,outcome,[2],inactive
CCC1CN2CCc3cc(OC)c(OC)cc3C2CC1CC1NCCc2c1[nH]c1ccc(O)cc21 (stereo not drawn),outcome,[1],inactive
same,outcome,[2],inactive
same,outcome,[4],inactive
COc1ccc(CC2C(=O)NC(C)C(=O)N(C)C3C(=O)N(C)C(Cc4ccc(O)c(c4)Oc4ccc(cc4)C3O)C(=O)NC(C)C(=O)NC(C)C(=O)N2C)cc1 (stereo not drawn),outcome,[1],inactive
same,outcome,[2],inactive
same,outcome,[4],inactive
COc1ccc(C(c2nnnn2Cc2ccccc2)N2CCC(n3c(=O)[nH]c4ccccc43)CC2)cc1 (stereo not drawn),outcome,[1],inactive
same,outcome,[3],inactive
same,outcome,[4],inactive
CC1CCC/C=C/C2CC(O)CC2C(O)/C=C/C(=O)O1 (stereo not drawn),outcome,[1],inactive
same,outcome,[2],inactive
same,outcome,[4],inactive
COc1cccc(C(c2nnnn2-c2ccc3c(c2)OCCO3)N2CCC(n3c(=O)[nH]c4ccccc43)CC2)c1OC (stereo not drawn),outcome,[1],inactive
same,outcome,[2],inactive
same,outcome,[4],inactive
C[C@]12CC[C@H](O)C[C@H]1CC[C@@H]1[C@@H]2C[C@@H](O)[C@]2(C)[C@@H](C3=CC(=O)OC3)CC[C@]12O,outcome,[1],inactive
same,outcome,[2],inactive
same,outcome,[4],inactive
O=C(Cc1ccccn1)N1CCCCN2[C@@H](CO)[C@@H](c3ccc(-c4ccccc4F)cc3)[C@@H]2C1,outcome,[1],inactive
same,outcome,[2],inactive
same,outcome,[3],inactive
same,outcome,[5],inactive
same,max activity,[6],31.6% [at 0.5 µM]
same,outcome,[7],inactive
O=C(c1ccccc1)C(CN1CCCC1)c1ccccc1 (stereo not drawn),outcome,[1],inactive
same,outcome,[2],inactive
same,outcome,[4],inactive
CC12CCC3C(CCC4(O)CC(O)CCC34C=O)C1(O)CCC2C1=CC(=O)OC1 (stereo not drawn),outcome,[1],inactive
same,outcome,[2],inactive
same,outcome,[4],inactive
COC(=O)C12OCC34C(CC5C(C)=C(O)C(=O)CC5(C)C3C(O)C1O)OC(=O)C(OC(=O)/C=C(\C)C(C)C)C24 (stereo not drawn),outcome,[1],inactive
same,outcome,[2],inactive
same,outcome,[4],inactive
O=C(C1CC1)N1C[C@@H]2N[C@H](C1)[C@@H]2c1ccc(-c2ccncc2)cc1,outcome,[1],inactive
same,outcome,[2],inactive
same,outcome,[4],inactive
COC1C(O)C(C)OC(OC2CCC3(C)C(CCC4C3C(O)CC3(C)C(C5=CC(=O)OC5)CCC43O)C2)C1O (stereo not drawn),outcome,[1],inactive
same,outcome,[2],inactive
same,outcome,[4],inactive
O=C(Cc1cccnc1)N1CCCCN2[C@H](C1)[C@H](c1ccc(C#CC3CCCC3)cc1)[C@@H]2CO,outcome,[1],inactive
same,outcome,[2],inactive
same,outcome,[3],inactive
same,outcome,[4],inactive
same,outcome,[5],inactive
same,outcome,[7],inactive
O=C(Cc1cccnc1)N1CCCCN2[C@H](C1)[C@H](c1ccc(/C=C/c3ccccc3)cc1)[C@@H]2CO,outcome,[1],inactive
same,outcome,[2],inactive
same,outcome,[3],inactive
same,outcome,[5],inactive
same,outcome,[7],inactive
CC(=CCOc1ccc2ccc(=O)oc2c1)C1=CC(=O)C(C)(C)O1,outcome,[1],inactive
same,outcome,[2],inactive
same,outcome,[4],inactive
C[C@@H]1O[C@@H](O[C@H]2C[C@@H](O)[C@]3(CO)[C@H]4[C@H](O)C[C@]5(C)[C@@H](C6COC(=O)C6)CC[C@]5(O)[C@@H]4CC[C@]3(O)C2)[C@H](O)[C@H](O)[C@H]1O (stereo partly drawn),outcome,[1],inactive
same,outcome,[2],inactive
same,outcome,[4],inactive
COc1cc(C2c3cc4c(c(O)c3CC3COC(=O)C32)OCO4)cc(OC)c1OC (stereo not drawn),outcome,[1],inactive
same,outcome,[2],inactive
same,outcome,[4],inactive
Cc1ccc(OC(=O)N(C)C[C@@H]2OCc3ccccc3-c3c(n(C)c4ccccc34)C(=O)N([C@@H](C)CO)C[C@H]2C)cc1,outcome,[1],inactive
same,outcome,[2],inactive
same,outcome,[4],inactive
same,outcome,[5],inactive
same,outcome,[7],inactive
Cc1c(C(=O)c2cccc3ccccc23)c2cccc3c2n1[C@H](CN1CCOCC1)CO3,outcome,[1],inactive
same,outcome,[3],inactive
same,outcome,[4],inactive
O=C1NC2C(=CC(O)C(O)C2O)c2cc3c(cc21)OCO3 (stereo not drawn),outcome,[1],inactive
same,outcome,[3],inactive
same,outcome,[4],inactive
COC1CC2C=C(C)C=CC=CC(=O)NC(c3ccccc3)CC=CCCC(O)CC(=O)C2=C1O (stereo not drawn),outcome,[1],inactive
same,outcome,[3],inactive
CC1CC(C)CC(C)C(O)C(C#N)=CC=CCC(C2CCCC2C(=O)O)OC(=O)CC(O)C(C)C1 (stereo not drawn),outcome,[1],inactive
same,outcome,[3],inactive
same,outcome,[4],inactive
CN(C)CC(C(=O)Cc1ccccc1)c1ccccc1 (stereo not drawn),outcome,[1],inactive
same,outcome,[3],inactive
same,outcome,[4],inactive
CC(=O)OC1CC(OC2C(O)CC(OC3C(O)CC(OC4CCC5(C)C(CCC6C5CCC5(C)C(C7=CC(=O)OC7)CCC65O)C4)OC3C)OC2C)OC(C)C1OC1OC(CO)C(O)C(O)C1O (stereo not drawn),outcome,[1],inactive
same,outcome,[2],inactive
same,outcome,[4],inactive
COc1cccc(C(c2nnnn2Cc2ccccc2)N2CCC(n3c(=O)[nH]c4ccccc43)CC2)c1OC (stereo not drawn),outcome,[1],inactive
same,outcome,[2],inactive
same,outcome,[4],inactive
CN1C2CCC1/C(=C/c1ccccn1)C(=O)/C2=C\c1ccccn1,outcome,[1],inactive
same,outcome,[2],inactive
same,outcome,[4],inactive
COC(=O)C1=C(c2ccc(F)cc2OCc2ccccc2)C[C@@H]2CC[C@H]1N2C(=O)NCc1ccc(C)cc1,outcome,[1],inactive
same,outcome,[3],inactive
same,outcome,[4],inactive
O=C1NC2C(O)C(O)C(O)C(O)C2c2cc3c(c(O)c21)OCO3 (stereo not drawn),outcome,[1],inactive
same,outcome,[2],inactive
same,outcome,[4],inactive
O=C(Cc1ccncc1)N1CCCCN2[C@H](C1)[C@H](c1ccc(C#Cc3ccccc3F)cc1)[C@@H]2CO,outcome,[1],inactive
same,outcome,[2],inactive
same,outcome,[3],inactive
same,outcome,[4],inactive
same,outcome,[7],inactive
Cc1ccc(C(=O)N[C@@H](C)CN2C3=NC[C@@H](Cc4ccccc4)N3C[C@H]2Cc2ccc(O)cc2)cc1Br,outcome,[1],inactive
same,outcome,[3],inactive
same,outcome,[4],inactive
CCC(C)(O)C(=O)OC1C(=O)OC2CC3C(C)=CC(=O)C(O)C3(C)C3C4(O)OCC23C1C(C)C4O (stereo not drawn),outcome,[3],inactive
same,outcome,[4],inactive
CCC(C)C1NC(=O)C(NC(=O)C(CC(C)C)N(C)C(=O)C2CCCN2C(=O)C(C)O)C(C)OC(=O)C(Cc2ccc(OC)cc2)N(C)C(=O)C2CCCN2C(=O)C(CC(C)C)NC(=O)[C@H](C)C(=O)[C@H](C(C)C)OC(=O)CC1O (stereo partly drawn),outcome,[1],inactive
same,outcome,[3],inactive
same,outcome,[4],inactive
CC1OC(OC2C=C3CCC4C(CCC5(C)C(c6ccc(=O)oc6)CCC45O)C3(C)CC2)C(O)C(OC2OC(CO)C(O)C(O)C2O)C1O (stereo not drawn),outcome,[1],inactive
same,outcome,[4],inactive
COC(=O)C1=C(c2ccc(F)cc2OCc2ccccc2)C[C@@H]2CC[C@H]1N2C(=O)NCc1ccc(C(F)(F)F)cc1,outcome,[1],inactive
same,outcome,[4],inactive
CC(N)C(=O)NC1C2C(=C(O)CC(O)C2O)C(=O)OC1(C)C(Cl)Cl (stereo not drawn),outcome,[1],inactive
same,outcome,[4],inactive
C=Cc1cc(OC)c2c(c1)c(=O)oc1c2cc(OC)c2c(O)ccc(C3OC(C)C(O)C(C)(O)C3O)c21 (stereo not drawn),outcome,[1],inactive
same,outcome,[4],inactive
NC(=S)c1cn(C2OC(CO)C(O)C2O)c2ncnc(N)c12 (stereo not drawn),outcome,[1],inactive
same,outcome,[3],inactive
same,outcome,[4],inactive
CCCCCCCCCCCCn1ccc(=N)cc1,outcome,[1],inactive
same,outcome,[4],inactive
CC(=O)OC1CC(OC2C(O)CC(OC3C(O)CC(OC4CCC5(C)C(CCC6C5CCC5(C)C(C7=CC(=O)OC7)C(O)CC65O)C4)OC3C)OC2C)OC(C)C1OC1OC(CO)C(O)C(O)C1O (stereo not drawn),outcome,[1],inactive
same,outcome,[4],inactive
COc1ccc(C[C@H]2NC[C@H](O)[C@H]2OC(C)=O)cc1,outcome,[1],inactive
same,outcome,[4],inactive
CSCCC(c1nnnn1Cc1ccccc1)N1CCC(n2c(=O)[nH]c3ccccc32)CC1 (stereo not drawn),outcome,[1],inactive
same,outcome,[3],inactive
same,outcome,[4],inactive
C[C@]12CCC3C(CCC4=CC(O)CC[C@@]43/C=N/O)C1(O)CCC2C1=CC(=O)OC1 (stereo partly drawn),outcome,[3],inactive
CC(C)(O)/C=C/C(=O)C(C)(O)C1C(O)CC2(C)C3CC=C4C(C=C(O)C(=O)C4(C)C)C3(C)C(=O)CC12C (stereo not drawn),outcome,[2],inactive
same,outcome,[4],inactive
C[C@]12CC[C@H](O)C[C@H]1CC[C@@H]1C2CC[C@]2(C)[C@@H](C3=CC(=O)OC3)[C@@H](O)C[C@]12O (stereo partly drawn),outcome,[8],inactive
N#Cc1ccc2nc(-c3ccc(CN4CCC(n5c(=O)[nH]c6ccccc65)CC4)cc3)c(-c3ccccc3)nc2c1,outcome,[1],inactive
same,outcome,[4],inactive
CCC(c1nnnn1Cc1ccccc1)N1CCC(n2c(=O)[nH]c3ccccc32)CC1 (stereo not drawn),outcome,[3],inactive
COC1=C(C)C(=O)C2=C(C1=O)C(CO)N1C(C#N)C3CC4C(C1C2N1CCOC41)N3C (stereo not drawn),outcome,[1],inactive
same,outcome,[4],inactive
C[C@@H]1O[C@@H](O[C@@H]2C=C3CC[C@@H]4C(CC[C@]5(C)[C@@H](c6ccc(=O)oc6)CC[C@]45O)[C@@]3(C)CC2)[C@H](O)[C@H](O)[C@H]1O (stereo partly drawn),outcome,[4],inactive
CC(=O)OC(C)(C)/C=C/C(=O)C(C)(O)C1[C@H](O)C[C@@]2(C)C3CC=C4C(CC[C@@H](O)C4(C)C)[C@]3(CO)C(=O)C[C@]12C (stereo partly drawn),outcome,[1],inactive
same,outcome,[3],inactive
same,outcome,[4],inactive
O=C(Cc1ccccn1)N1CCCCN2[C@@H](CO)[C@@H](c3ccc(-c4ccc(F)cc4)cc3)[C@@H]2C1,outcome,[2],inactive
same,outcome,[3],inactive
same,outcome,[4],inactive
same,outcome,[5],inactive
same,max activity,[6],9.98%
same,outcome,[7],inactive
O=c1[nH]c2ccccc2n1C1CCN(C(c2cccs2)c2nnnn2-c2ccc3c(c2)OCCO3)CC1 (stereo not drawn),outcome,[3],inactive
C[C@]12CC[C@H](O)C[C@H]1CC[C@@H]1[C@@H]2CC[C@]2(C)[C@@H](C3=CC(=O)OC3)CC[C@]12O,outcome,[1],inactive
same,outcome,[3],inactive
same,outcome,[4],inactive
N#CC(C#N)=NNc1ccc(-n2ccc(C(F)(F)F)n2)cc1,outcome,[1],inactive
same,outcome,[4],inactive
CC(=O)OC1CC(OC2C(O)CC(OC3C(O)CC(OC4CCC5(C)C(CCC6C5CC(O)C5(C)C(C7=CC(=O)OC7)CCC65O)C4)OC3C)OC2C)OC(C)C1OC1OC(CO)C(O)C(O)C1O (stereo not drawn),outcome,[1],inactive
same,outcome,[4],inactive
